Test results reported in PubChem BioAssay (NCI).
The panel holds about 83,000 compounds, 20% with a hit somewhere; the sample as a whole holds those more often.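 Note: values are percent growth. 100 is the growth of untreated cells, values between 100 and 0 indicate rising inhibition; between -100 and 0 indicates cell death.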 The source made the active and inactive calls. The calls were made as follows: active = growth percent below 10; inactive = the rest.

system: NCI-H460 lung; experiment: NCI-60 one-dose screen, 48 h (100 = growth as untreated, 0 = no growth, -100 = all killed); details: 10 µM unless noted

| SMILES | growth |
| --- | --- |
| CCC1CCc2nc3sc(C(=O)Nc4ccccc4F)c(N)c3cc2C1 (stereo unspecified) | 75.4% (inactive) |
| Cc1nn(-c2ccc(Cl)cc2)c(=O)n1CCOc1ccccc1Cl | 87.2% (inactive) |
| COc1cc(/C=C2\CCCC3=C2NC(C)=NC3c2cc(OC)c(OC)c(OC)c2)cc(OC)c1OC (stereo unspecified) | -28% (active) |
| c1ccc([P+](CCC[P+](c2ccccc2)(c2ccccc2)c2ccccc2)(c2ccccc2)c2ccccc2)cc1 | 77.6% (inactive) |
| CC1=C(C#N)C(C)(C)C(C#N)=C(C)N1 | 106% (inactive) |
| COc1cc(C(=O)OCCCCCCCCCCC[P+](c2ccccc2)(c2ccccc2)c2ccccc2)ccc1O | -10.6% (active) |
| Nc1c(C(=O)Nc2ccccc2)sc2nc3c(cc12)CCCCC3 | 6.63% (active) |
| COc1cccc(C2CC(=O)Nc3c2c(C)nn3-c2nc3ccccc3[nH]2)c1OC (stereo unspecified) | 50.2% (inactive) |
| COc1cc(C(=O)/C=C/c2cc(C(=O)c3cc(OC)c(OC)c(OC)c3)ccc2OC)ccc1N | -15.6% (active) |
| COc1ccc(NC(=O)c2cc3ccccc3nc2Nc2cc(OC)c(OC)c(OC)c2)cc1 | 50.3% (inactive) |
| O=S(=O)(O)CCl | 113% (inactive) |
| O=C(CN1CCOCC1)Nc1ccc(-c2nc3ccccc3s2)cc1 | 99.7% (inactive) |
| COc1cc(/C=C\c2cc(OC)c(OC)c(OC)c2)cc(N/C=C\C(=O)c2c[nH]c3ccccc23)c1OC | 82.6% (inactive) |
| CC(C)C[C@H](NC(=O)[C@@H](Cc1ccccc1)n1ccc(Nc2ccccc2)cc1=O)B(O)O | 8.89% (active) |
| Cc1ccc2c(c1)C(=O)C(c1c(-c3[nH]c(=O)c4ccc(C)cc4c3O)c(O)c3ccccc3c1O)=NC2=O | -39.8% (active) |
| C=CCn1c(C)nc2ccc(Nc3nc(Nc4ccc(F)cc4)nc4ccccc34)cc21 | 63.4% (inactive) |
| COc1ccccc1CNCCCN1C(=O)c2ccc3c4c(ccc(c24)C1=O)C(=O)N(CCCNCCCCNCCCCN)C3=O | 0.275% (active) |
| COc1ccc2c(c1)C(=O)/C(=C/c1ccc(O)cc1)O2 | 91.2% (inactive) |
| COc1ccc(-c2cn[nH]c2-c2cc(OC)c3c(c2)OCO3)cc1 | 8.74% (active) |

| SMILES | growth |
| --- | --- |
| CCCCCCCCCCCCNC(=S)N/N=C/c1ccc(Cl)c(Cl)c1 | 112% (inactive) |
| O=C1Nc2ccc(Br)cc2C1=N/C=c1\[nH]c(=O)/c(=C/c2ccc(Cl)cc2)s1 | 101% (inactive) |
| O=C(CNc1c(Cl)cccc1Cl)Nc1ccc(-c2nc3ccccc3s2)cc1 | 91.2% (inactive) |
| CCn1c(=O)c2c(=O)c3c4c(oc3oc2c2ccccc21)C(=O)c1ccccc1C4=O | 83.7% (inactive) |
| CN1CCN(c2ccc3cc(-c4nc5ccccc5[nH]4)c(=O)oc3c2)CC1 | 92.7% (inactive) |
| COc1ccc(OC)c(C(=O)c2oc3ccc(Br)cc3c2N)c1 | 8.36% (active) |
| Cc1ccc(Cn2c(-c3nonc3N)nc3ccccc32)cc1 | 71.4% (inactive) |
| Cc1ccc(S(=O)(=O)NCCCNc2nccc(-c3c(-c4ccccc4)nc4sccn34)n2)cc1 | 52% (inactive) |
| COC1=CC(c2ccc[nH]2)=N/C1=C\c1[nH]c(C)c(C(=O)CCCCC(=O)Oc2ccc3c(c2)CCC2C3CC[C@]3(C)[C@@H](O)CC[C@@H]23)c1C (stereo partly specified) | 29.6% (inactive) |
| Cc1cccc(NC(=O)c2sc3nc4c(cc3c2N)CCC4)c1C | 10.8% (inactive) |
| Nc1c(C(=O)Nc2c(Cl)cccc2Cl)sc2nc3c(cc12)CCCCC3 | 54.9% (inactive) |
| COc1cc(OC)c(C(=O)/C=C/c2ccc(C(F)(F)F)cc2)c(OC)c1 | 23.1% (inactive) |
| Cn1c(-c2nonc2NC(=O)c2ccc(F)cc2)nc2ccccc21 | 101% (inactive) |
| CCOC(=O)C1=C(CSC(=S)N(C2CCCCC2)C2CCCCC2)N(C)C(=O)NC1c1ccccc1 (stereo unspecified) | 12.7% (inactive) |
| COC12CC(=O)C(C(C)=O)=C(O)C1(C)c1c(O)c(C)c(O)c(C(C)=O)c1O2 (stereo unspecified) | 55.1% (inactive) |
| COc1ccc(C2=CC(c3ccc(Oc4ccnc5cc(Cl)ccc45)c(OC)c3)c3c(nc(OC)[nH]c3=O)N2)cc1 (stereo unspecified) | 63.5% (inactive) |
| COc1ccc(Cn2cc(COc3cc(/C=C/C(=O)c4cc(OC)c(OC)c(OC)c4)ccc3OC)nn2)cc1 | 96.4% (inactive) |
| O=C(Nc1ccc(OCc2nnc(-c3ccc(Cl)cc3)o2)c(F)c1)Nc1ccc(Cl)c(Cl)c1 | 29.2% (inactive) |
| O=C(CNc1ccc(Cl)cc1)Nc1ccc(-c2nc3ccccc3s2)cc1 | 87.1% (inactive) |

system: HOP-92 NSCLC; experiment: as above; details: 10 µM unless noted

| SMILES | growth |
| --- | --- |
| CCC1CCc2nc3sc(C(=O)Nc4ccccc4F)c(N)c3cc2C1 (stereo unspecified) | 58.3% (inactive) |
| Cc1nn(-c2ccc(Cl)cc2)c(=O)n1CCOc1ccccc1Cl | 78.4% (inactive) |
| COc1cc(/C=C2\CCCC3=C2NC(C)=NC3c2cc(OC)c(OC)c(OC)c2)cc(OC)c1OC (stereo unspecified) | 70.7% (inactive) |
| c1ccc([P+](CCC[P+](c2ccccc2)(c2ccccc2)c2ccccc2)(c2ccccc2)c2ccccc2)cc1 | 20.1% (inactive) |
| CC1=C(C#N)C(C)(C)C(C#N)=C(C)N1 | 95.6% (inactive) |
| COc1cc(C(=O)OCCCCCCCCCCC[P+](c2ccccc2)(c2ccccc2)c2ccccc2)ccc1O | -49.5% (active) |
| Nc1c(C(=O)Nc2ccccc2)sc2nc3c(cc12)CCCCC3 | -4.43% (active) |
| COc1cccc(C2CC(=O)Nc3c2c(C)nn3-c2nc3ccccc3[nH]2)c1OC (stereo unspecified) | 85.4% (inactive) |
| COc1cc(C(=O)/C=C/c2cc(C(=O)c3cc(OC)c(OC)c(OC)c3)ccc2OC)ccc1N | 46.1% (inactive) |
| COc1ccc(NC(=O)c2cc3ccccc3nc2Nc2cc(OC)c(OC)c(OC)c2)cc1 | 54.7% (inactive) |
| O=S(=O)(O)CCl | 106% (inactive) |
| O=C(CN1CCOCC1)Nc1ccc(-c2nc3ccccc3s2)cc1 | 83.3% (inactive) |
| COc1cc(/C=C\c2cc(OC)c(OC)c(OC)c2)cc(N/C=C\C(=O)c2c[nH]c3ccccc23)c1OC | 48.4% (inactive) |
| CC(C)C[C@H](NC(=O)[C@@H](Cc1ccccc1)n1ccc(Nc2ccccc2)cc1=O)B(O)O | -31.4% (active) |
| Cc1ccc2c(c1)C(=O)C(c1c(-c3[nH]c(=O)c4ccc(C)cc4c3O)c(O)c3ccccc3c1O)=NC2=O | 38.7% (inactive) |
| C=CCn1c(C)nc2ccc(Nc3nc(Nc4ccc(F)cc4)nc4ccccc34)cc21 | -0.386% (active) |
| COc1ccccc1CNCCCN1C(=O)c2ccc3c4c(ccc(c24)C1=O)C(=O)N(CCCNCCCCNCCCCN)C3=O | -6.2% (active) |
| COc1ccc2c(c1)C(=O)/C(=C/c1ccc(O)cc1)O2 | -40% (active) |
| COc1ccc(-c2cn[nH]c2-c2cc(OC)c3c(c2)OCO3)cc1 | 33.4% (inactive) |

| SMILES | growth |
| --- | --- |
| CCCCCCCCCCCCNC(=S)N/N=C/c1ccc(Cl)c(Cl)c1 | 122% (inactive) |
| O=C1Nc2ccc(Br)cc2C1=N/C=c1\[nH]c(=O)/c(=C/c2ccc(Cl)cc2)s1 | 83.2% (inactive) |
| O=C(CNc1c(Cl)cccc1Cl)Nc1ccc(-c2nc3ccccc3s2)cc1 | 94.2% (inactive) |
| CCn1c(=O)c2c(=O)c3c4c(oc3oc2c2ccccc21)C(=O)c1ccccc1C4=O | 50.8% (inactive) |
| CN1CCN(c2ccc3cc(-c4nc5ccccc5[nH]4)c(=O)oc3c2)CC1 | 58.9% (inactive) |
| COc1ccc(OC)c(C(=O)c2oc3ccc(Br)cc3c2N)c1 | 4.96% (active) |
| Cc1ccc(Cn2c(-c3nonc3N)nc3ccccc32)cc1 | 77.6% (inactive) |
| Cc1ccc(S(=O)(=O)NCCCNc2nccc(-c3c(-c4ccccc4)nc4sccn34)n2)cc1 | 93.8% (inactive) |
| COC1=CC(c2ccc[nH]2)=N/C1=C\c1[nH]c(C)c(C(=O)CCCCC(=O)Oc2ccc3c(c2)CCC2C3CC[C@]3(C)[C@@H](O)CC[C@@H]23)c1C (stereo partly specified) | 30.4% (inactive) |
| Cc1cccc(NC(=O)c2sc3nc4c(cc3c2N)CCC4)c1C | 17.7% (inactive) |
| Nc1c(C(=O)Nc2c(Cl)cccc2Cl)sc2nc3c(cc12)CCCCC3 | 59.4% (inactive) |
| COc1cc(OC)c(C(=O)/C=C/c2ccc(C(F)(F)F)cc2)c(OC)c1 | 96.8% (inactive) |
| Cn1c(-c2nonc2NC(=O)c2ccc(F)cc2)nc2ccccc21 | 104% (inactive) |
| CCOC(=O)C1=C(CSC(=S)N(C2CCCCC2)C2CCCCC2)N(C)C(=O)NC1c1ccccc1 (stereo unspecified) | 69% (inactive) |
| COC12CC(=O)C(C(C)=O)=C(O)C1(C)c1c(O)c(C)c(O)c(C(C)=O)c1O2 (stereo unspecified) | 46% (inactive) |
| COc1ccc(C2=CC(c3ccc(Oc4ccnc5cc(Cl)ccc45)c(OC)c3)c3c(nc(OC)[nH]c3=O)N2)cc1 (stereo unspecified) | 49.3% (inactive) |
| COc1ccc(Cn2cc(COc3cc(/C=C/C(=O)c4cc(OC)c(OC)c(OC)c4)ccc3OC)nn2)cc1 | 45% (inactive) |
| O=C(Nc1ccc(OCc2nnc(-c3ccc(Cl)cc3)o2)c(F)c1)Nc1ccc(Cl)c(Cl)c1 | 59% (inactive) |
| O=C(CNc1ccc(Cl)cc1)Nc1ccc(-c2nc3ccccc3s2)cc1 | 97.8% (inactive) |
